Source: PubChem BioAssay (EPA / NIEHS)
Records with an inconclusive call do not appear. Active and inactive are the calls of the source. How the source made its calls, unless noted: active means hit-call score of the fitted dose curve at least 0.9, where 1 is the maximum; inconclusive means response in the unintended direction; inactive means score below 0.9.

Assays:
[1] = Tanguay_ZF_120hpf_AXIS_legacy: (Legacy) Oregon State University Tanguay Lab 120 Hour Post-fertilization zebrafish Assay for Body Axis Malformation (AID 2283635);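 on AC50: potency for an increased fraction of larvae scored with body axis malformation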
Outline: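 Binary scoring of axis defects at 120 hpf under brightfield, fitted positive versus DMSO. Tropical 5D embryos, chorion removed by pronase at 4 hpf, were singly exposed in sealed, dark plates at 28C from 6 hpf; DMSO 0.64% final.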

[2] = Tanguay_ZF_120hpf_SNOU_legacy: (Legacy) Oregon State University Tanguay Lab 120 Hour Post-fertilization zebrafish Assay for Snout Malformation (AID 2283637)
Outline: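 Binary snout-malformation call at 120 hpf in wild-type 5D embryos, chorion removed by pronase, under static exposure from 6 hpf at 28C (0.64% DMSO). Embryos dying by 24 or 120 hpf excluded.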

[3] = Tanguay_ZF_120hpf_JAW_legacy: (Legacy) Oregon State University Tanguay Lab 120 Hour Post-fertilization zebrafish Assay for Jaw Malformation (AID 2283638);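 on AC50: active means more embryos with jaw malformation than DMSO controls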
Outline: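 Binary jaw-malformation call at 120 hpf by brightfield microscopy. Embryos (Tropical 5D strain, chorion removed at 4 hpf) were dosed statically at 6 hpf, one per well, at 28C with 0.64% DMSO. Embryos that died were not scored.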

[4] = Tanguay_ZF_120hpf_OTIC_legacy: (Legacy) Oregon State University Tanguay Lab 120 Hour Post-fertilization zebrafish Assay for Otic Vesicle Malformation (AID 2283639)
Outline: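 Binary scoring of otic vesicle defects at 120 hpf in zebrafish (Tropical 5D) held under static exposure at 28C, sealed and shaded, with final DMSO 0.64%. Embryos dying by 24 or 120 hpf excluded; fitted positively against DMSO.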

[5] = Tanguay_ZF_120hpf_PFIN_legacy: (Legacy) Oregon State University Tanguay Lab 120 Hour Post-fertilization zebrafish Assay for Pectoral Fin Malformation (AID 2283648);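 further: each larva judged yes or no for fin defect by brightfield with dead larvae skipped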
Outline: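 Pectoral fin malformation was recorded as a binary endpoint at 120 hpf in wild-type Tropical 5D larvae, which had been dechorionated and exposed statically from 6 hpf at 28C in 0.64% DMSO. Dead embryos were excluded.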

[6] = Tanguay_ZF_120hpf_CFIN_legacy: (Legacy) Oregon State University Tanguay Lab 120 Hour Post-fertilization zebrafish Assay for Caudal Fin Malformation (AID 2283649)
Outline: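 Binary brightfield scoring of caudal fin defects at 120 hpf after static, light-shielded exposure at 28C from 6 hpf. Tropical 5D embryos, chorion removed with pronase at 4 hpf, final DMSO 0.64%.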

[7] = Tanguay_ZF_120hpf_PIG_legacy: (Legacy) Oregon State University Tanguay Lab 120 Hour Post-fertilization zebrafish Assay for Pigmentation Malformation (AID 2283650)
Outline: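 Pigment malformation recorded as a binary call at 120 hpf in zebrafish (Tropical 5D) exposed singly from 6 hpf after pronase dechorionation. Static, sealed, 28C exposure, 0.64% DMSO; mortality excludes scoring; positive-direction fit against DMSO.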

[8] = Tanguay_ZF_120hpf_SWIM_legacy: (Legacy) Oregon State University Tanguay Lab 120 Hour Post-fertilization zebrafish Assay for Swim Bladder Malformation (AID 2283654);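 further: swim bladder malformation in each larva scored yes or no under brightfield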
Outline: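 Scoring is binary for swim bladder defects at 120 hpf, by brightfield inspection of zebrafish larvae. Embryos were exposed singly from 6 hpf after pronase dechorionation, at 28C with 0.64% DMSO; mortality excluded scoring.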

[9] = Tanguay_ZF_120hpf_TRUN_legacy: (Legacy) Oregon State University Tanguay Lab 120 Hour Post-fertilization zebrafish Assay for Truncated Body (AID 2283655)
Outline: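 Binary presence/absence of truncated body is recorded at 120 hpf by brightfield, with non-mortality endpoints skipped after death. Exposure is static from 6 hpf in sealed dark plates at 28C, using dechorionated wild-type zebrafish, 0.64% DMSO.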

[10] = read-out: ABC Transporter (ABCB1), ABCB1 (gene 5243); experiment: CLD_ABCB1_6hr: CellzDirect (CLD) Gene Expression Assay for ABC Transporter (ABCB1) at 6 hours (AID 2283659);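 further: hits raise ABCB1 transcript above the DMSO vehicle baseline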
Outline: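 ABCB1 transcript measured by quantitative nuclease protection assay, chemiluminescent read-out, 6 h after dosing human hepatocyte cultures (0.2% DMSO vehicle, daily redosing). Activity fitted as increase over DMSO baseline; cytotoxicity flagged by phase-contrast morphology.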

[11] = read-out: Broad substrate specificity ATP-binding cassette transporter ABCG2 (Homo sapiens) (UniProt Q9UNQ0); experiment: CLD_ABCG2_6hr: CellzDirect (CLD) Gene Expression Assay for ABC Transporter (ABCG2) at 6 hours (AID 2283660)
Outline: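 ABCG2 mRNA induction measured by qNPA chemiluminescence in human primary hepatocyte cultures, 6 h post-dose. Chemicals tested at several concentrations against a 0.2% DMSO vehicle; positive-direction fit relative to DMSO.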

[12] = read-out: xenobiotic metabolism (CYP1A1), CYP1A1 (gene 1543); experiment: CLD_CYP1A1_6hr: CellzDirect (CLD) Gene Expression Assay for xenobiotic metabolism (CYP1A1) at 6 hours (AID 2283661);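 on AC50: potency for transcript induction above DMSO vehicle baseline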
Outline: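 Read-out 6 h post-dose: qNPA chemiluminescent quantitation of transcript induction against 0.2% DMSO. Cells were cultured primary human hepatocytes from two separate donor preparations; phase-contrast morphology annotated apparent cytotoxicity.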

[13] = test system: Thyroperoxidase (TPO), gene 54314; experiment: CCTE_Simmons_AUR_rTPO: CCTE's Amplex UltraRed Assay for Thyroperoxidase (TPO) Inhibition, Simmons Lab (AID 2283662);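 on AC50: potency for loss of signal meaning inhibition of peroxidase activity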
Outline: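 Cell-free peroxidase activity assay using rat thyroid gland microsomes with excess H2O2 (300 uM) and 25 uM Amplex UltraRed. Compounds tested from 5 nM to 87.5 uM; fluorescence measured after 30 min at 37C, analysed relative to DMSO baseline.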

[14] = read-out: xenobiotic metabolism (CYP1A2), CYP1A2 (gene 1544); experiment: CLD_CYP1A2_6hr: CellzDirect (CLD) Gene Expression Assay for xenobiotic metabolism (CYP1A2) at 6 hours (AID 2283663);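 on AC50: potency is for induction meaning a rise in mRNA above DMSO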
Outline: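 mRNA levels quantified by quantitative nuclease protection assay with chemiluminescence, 6 h after dosing human primary hepatocyte cultures (two donors) across several concentrations, vehicle 0.2% DMSO. Induction fitted upward versus DMSO; phase-contrast cytotoxicity annotated.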

[15] = read-out: solute carrier (SLC22A6), SLC22A6 (gene 9356); experiment: LTEA_HepaRG_SLC22A6: Life Technologies and Expression Analysis (LTEA) Assay for solute carrier (SLC22A6) using HepaRG (AID 2283653; active means hit-call score of the fitted dose curve at least 0.9, where 1 is the maximum; inactive means score below 0.9); details: mRNA level, 48 h; actives raise or lower the signal
Outline: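 SLC22A6 transcript was measured by TaqMan qRT-PCR, normalized to three housekeeping genes, after 48 h duplicate exposure of HepaRG cells (100 uM top, half-log steps, 0.5% DMSO); bidirectional fit against vehicle.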

[16] = read-out: solute carrier (SLC10A1), SLC10A1 (gene 6554); experiment: LTEA_HepaRG_SLC10A1: Life Technologies and Expression Analysis (LTEA) Assay for solute carrier (SLC10A1) using HepaRG (AID 2283657; active means hit-call score of the fitted dose curve at least 0.9, where 1 is the maximum; inactive means score below 0.9); details: mRNA level, 48 h; actives raise or lower the signal
Outline: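 SLC10A1 transcript measured by TaqMan qRT-PCR, housekeeping-normalised, after 48 h chemical treatment of human HepaRG cells. Eight concentrations (half-log, max 100 uM, 0.5% DMSO vehicle) in duplicate; fitted bidirectionally against DMSO baseline.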

[17] = read-out: matrix metalloproteinase-1 (MMP1), MMP1 (gene 4312); experiment: LTEA_HepaRG_MMP1: Life Technologies and Expression Analysis (LTEA) Assay for matrix metalloproteinase-1 (MMP1) using HepaRG (AID 2283658; active means hit-call score of the fitted dose curve at least 0.9, where 1 is the maximum; inactive means score below 0.9); details: mRNA level, 48 h; actives raise or lower the signal
Outline: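 qRT-PCR (TaqMan, Fluidigm arrays) of MMP1 transcript, normalized against three housekeeping genes and fitted in both directions relative to 0.5% DMSO vehicle. Human HepaRG cultures received duplicate 48 h exposures across 8 points, highest 100 uM with half-log steps.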

Measured: AC50

Sequence of Broad substrate specificity ATP-binding cassette transporter ABCG2 (Homo sapiens) (Q9UNQ0 whole entry, looked up): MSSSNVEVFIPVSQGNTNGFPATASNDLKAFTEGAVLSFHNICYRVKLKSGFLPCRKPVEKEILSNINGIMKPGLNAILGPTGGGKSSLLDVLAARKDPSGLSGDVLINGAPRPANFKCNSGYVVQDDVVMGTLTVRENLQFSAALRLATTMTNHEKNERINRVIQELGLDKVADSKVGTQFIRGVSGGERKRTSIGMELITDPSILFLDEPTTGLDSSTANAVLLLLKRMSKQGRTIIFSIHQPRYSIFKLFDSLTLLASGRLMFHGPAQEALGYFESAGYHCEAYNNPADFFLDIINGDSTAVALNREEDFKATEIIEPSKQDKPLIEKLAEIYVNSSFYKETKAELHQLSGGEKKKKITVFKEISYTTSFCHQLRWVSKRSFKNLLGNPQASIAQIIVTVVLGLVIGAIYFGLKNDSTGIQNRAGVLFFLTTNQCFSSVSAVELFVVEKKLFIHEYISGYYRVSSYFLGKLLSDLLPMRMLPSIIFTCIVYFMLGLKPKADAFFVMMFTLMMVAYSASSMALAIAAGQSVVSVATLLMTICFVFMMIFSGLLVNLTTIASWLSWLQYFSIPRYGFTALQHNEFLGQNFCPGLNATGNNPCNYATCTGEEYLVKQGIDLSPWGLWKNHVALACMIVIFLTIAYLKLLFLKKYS

N#CN
active: [13] 2.93 µM
not listed: [15] | [16] | [17]
inactive: all other assays above

O=S1OCC2C(CO1)C1(Cl)C(Cl)=C(Cl)C2(Cl)C1(Cl)Cl (centres undefined)
not listed: [12] | [13] | [14] | [15] | [16] | [17]
inactive: all other assays above

N#Cc1c(Cl)c(Cl)c(Cl)c(C#N)c1Cl
active: [9] 47.8 µM | [16] 27.8 µM | [17] 13.3 µM | [11] 20 µM | [12] 36.8 µM | [14] 31.7 µM
not listed: [10] | [13]
inactive: all other assays above

CCCN(CCOc1c(Cl)cc(Cl)cc1Cl)C(=O)n1ccnc1
active: [16] 35.9 µM | [17] 69.2 µM | [12] 0.0868 µM | [14] 0.0805 µM
not listed: [11]
inactive: all other assays above

CCOc1nc(NC)nc(NC(=O)NS(=O)(=O)c2ccccc2C(=O)OC)n1
inactive: [10] | [11] | [12] | [14]

CCCN(CCC)c1c([N+](=O)[O-])cc(C(F)(F)F)cc1[N+](=O)[O-]
active: [12] 3.69 µM
not listed: [4] | [13]
inactive: all other assays above

Clc1ccccc1-c1nnc(-c2ccccc2Cl)nn1
not listed: [2] | [6] | [13] | [15] | [16] | [17]
inactive: all other assays above

COC(=O)c1ccccc1S(=O)(=O)NC(=O)Nc1nc(C)nc(OC)n1
inactive: [10] | [14]
active: [12] 20 µM

Cc1[nH]c(=O)n(C(C)(C)C)c(=O)c1Cl
active: [16] 50 µM | [12] 20 µM
not listed: [1] | [11] | [13]
inactive: all other assays above

CNC(=O)Oc1cccc(N=CN(C)C)c1
inactive: [1] | [3] | [4] | [5] | [6] | [9] | [11] | [12] | [14]
active: [13] 19.8 µM

O=C(Nc1ccccc1)Nc1cnns1
inactive: [1] | [2] | [3] | [4] | [5] | [6] | [7] | [9]
active: [12] 1.87 µM | [13] 43.8 µM | [14] 3.08 µM

CC(C)(C)C(O)/C(=C\c1ccc(Cl)cc1Cl)n1cncn1 (centres undefined)
inactive: [7] | [8] | [9] | [10] | [11] | [14]
active: [1] 70.7 µM | [2] 30.9 µM | [3] 25 µM | [4] 11.6 µM | [5] 42.5 µM | [12] 1.89 µM

[2H]C1([2H])[n+]2ccccc2-c2cccc[n+]2C1([2H])[2H]
inactive: [14]

Cc1cc(C)nc(NC(=O)NS(=O)(=O)c2ccccc2C(=O)OC2COC2)n1
inactive: [12]

O=C(NC(=O)c1c(F)cccc1F)Nc1ccc(OC(F)(F)C(F)OC(F)(F)F)c(Cl)c1 (centres undefined)
not listed: [1] | [11] | [13] | [15] | [16] | [17]
inactive: all other assays above
